In test [1] the target is Estrogen receptor beta (Homo sapiens) (UniProt Q92731). Kind of test: OT_ER_ERbERb_0480: Odyssey Thera (OT) 8-hour HEK293T Protein-Complementation Assay for Estrogen Receptor-beta/-beta Homodimer (AID 2283357).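 Also: active means signal gain over DMSO baseline.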 The method in brief: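 Fluorescence intensity, nuclear for agonists and nuclear plus cytoplasmic for antagonists, was quantified by laser scanning cytometry versus vehicle after 8 h treatment. The cells were HEK293T stably carrying ER beta LBD fragment-complementation partners.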
Sequence of Estrogen receptor beta (Homo sapiens) (Q92731 whole entry, looked up, the tested form may be a part): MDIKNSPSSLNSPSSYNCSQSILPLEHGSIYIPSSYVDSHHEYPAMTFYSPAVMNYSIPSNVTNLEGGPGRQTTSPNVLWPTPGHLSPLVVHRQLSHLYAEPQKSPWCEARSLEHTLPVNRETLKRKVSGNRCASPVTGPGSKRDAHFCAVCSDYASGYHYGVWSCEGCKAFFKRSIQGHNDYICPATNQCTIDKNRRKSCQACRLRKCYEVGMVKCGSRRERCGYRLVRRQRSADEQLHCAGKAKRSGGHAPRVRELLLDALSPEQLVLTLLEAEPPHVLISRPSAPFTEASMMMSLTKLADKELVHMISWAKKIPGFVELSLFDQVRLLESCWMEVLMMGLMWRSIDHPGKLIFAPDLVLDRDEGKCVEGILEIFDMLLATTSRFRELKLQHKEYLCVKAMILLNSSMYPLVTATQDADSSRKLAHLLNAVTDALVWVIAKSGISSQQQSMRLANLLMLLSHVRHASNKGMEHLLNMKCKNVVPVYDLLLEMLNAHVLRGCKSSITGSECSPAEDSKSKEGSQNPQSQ

In test [2] the target is Androgen Receptor/SRC-1 Co-activator, AR (gene 367) (UniProt P10275). Nature of the test: OT_AR_ARSRC1_0960: Odyssey Thera (OT) 16-hour HEK293T Protein-Complementation Assay for Androgen Receptor/SRC-1 Co-activator (AID 2283353).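 Also: actives raise the signal above DMSO so potency reflects increased AR and SRC-1 complex.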 The method in brief: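 HEK293T cells stably expressing AR and SRC-1 fused to Venus YFP fragments, imaged 16 h after dosing. Nuclear/cytoplasmic fluorescence ratio at 488 nm from at least 400 cells per image; gain of signal relative to DMSO.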
Sequence of Androgen Receptor/SRC-1 Co-activator, AR (gene 367) (P10275 whole entry, looked up, the tested form may be a part): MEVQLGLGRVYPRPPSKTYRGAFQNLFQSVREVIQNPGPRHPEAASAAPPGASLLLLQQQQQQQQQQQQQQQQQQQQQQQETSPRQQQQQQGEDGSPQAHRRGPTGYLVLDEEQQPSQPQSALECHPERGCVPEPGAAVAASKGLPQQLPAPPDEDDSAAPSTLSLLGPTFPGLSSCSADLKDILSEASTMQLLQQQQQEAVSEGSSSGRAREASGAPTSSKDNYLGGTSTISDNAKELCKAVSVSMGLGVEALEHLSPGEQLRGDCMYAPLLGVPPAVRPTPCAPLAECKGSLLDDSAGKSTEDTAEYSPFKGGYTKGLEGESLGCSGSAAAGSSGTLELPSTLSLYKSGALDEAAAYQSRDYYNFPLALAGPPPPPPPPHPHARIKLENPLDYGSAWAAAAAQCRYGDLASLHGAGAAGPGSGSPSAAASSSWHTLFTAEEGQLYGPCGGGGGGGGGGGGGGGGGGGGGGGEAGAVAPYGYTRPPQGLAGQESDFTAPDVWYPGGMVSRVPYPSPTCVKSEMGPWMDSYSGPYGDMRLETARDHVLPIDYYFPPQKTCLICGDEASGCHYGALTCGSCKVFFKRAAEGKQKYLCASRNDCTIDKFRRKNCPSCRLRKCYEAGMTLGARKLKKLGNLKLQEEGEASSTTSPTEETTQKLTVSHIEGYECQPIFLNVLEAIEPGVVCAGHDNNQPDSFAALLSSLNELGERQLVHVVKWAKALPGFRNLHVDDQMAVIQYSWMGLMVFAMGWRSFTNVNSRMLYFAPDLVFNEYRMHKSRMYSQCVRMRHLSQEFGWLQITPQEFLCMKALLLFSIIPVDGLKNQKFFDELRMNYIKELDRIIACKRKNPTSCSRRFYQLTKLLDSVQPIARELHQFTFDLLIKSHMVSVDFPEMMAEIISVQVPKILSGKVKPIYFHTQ

Test [3] has the same target. Kind of test: OT_AR_ARSRC1_0480: Odyssey Thera (OT) 8-hour HEK293T Protein-Complementation Assay for Androgen Receptor/SRC-1 Co-activator (AID 2283354).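 Also: hits raise the complementation signal above DMSO so AC50 marks enhancers.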 The procedure, abridged:
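HEK293T cells stably expressing AR and SRC-1 fused to Venus YFP fragments, imaged 8 h after dosing. Complementation fluorescence scored as nuclear/cytoplasmic ratio at 488 nm in at least 400 cells per image; gain fitted versus DMSO.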

Test [4] has as its target human Peroxisome Proliferator-activated Receptor alpha (PPARa), PPARA (gene 5465) (UniProt Q07869). Kind of test: NVS_NR_hPPARa: NovaScreen (NVS) Nuclear Receptor Binding Assay for human Peroxisome Proliferator-activated Receptor alpha (PPARa) (AID 2283359).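 Also: activity means loss of TR-FRET signal versus DMSO baseline.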 The method in brief:
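Cell-free TR-FRET binding assay with extracted PPARα protein, read 1 h after dosing. Primary screen in duplicate at 25 uM, with actives retested in concentration series. Loss of signal versus DMSO.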

Test [5] deals with human Adenosine Transporter (Adot), SLC29A1 (gene 2030) (UniProt Q99808). Kind of test: NVS_TR_hAdoT: NovaScreen (NVS) Transporter Assay for human Adenosine Transporter (Adot) (AID 2283368). The method in brief:
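U937-derived membranes, cell-free radioligand binding, filter scintillation 1 h after dosing. 25 uM duplicate screen; hits (e.g. 30% inhibition) run in concentration-response up to 50 uM; loss of signal versus DMSO.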

For test [6], the target named is Estrogen receptor (Homo sapiens) (UniProt P03372). Kind of test: OT_ER_ERaERa_0480: Odyssey Thera (OT) 8-hour HEK293T Protein-Complementation Assay for Estrogen Receptor-alpha/-alpha Homodimer (AID 2283351).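 Also: rise in fluorescence from reassembled reporter fragments on ERα LBD homodimer in nucleus or whole cell.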 The method in brief: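 The readout is complementation of fragments fused to the human ER alpha ligand-binding domain (aa 310-547), stably expressed in HEK293T cells. After 8 h of exposure, the increase in nuclear/cytoplasmic fluorescence was measured by laser scanning cytometry and fitted relative to DMSO.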
Sequence of Estrogen receptor (Homo sapiens) (P03372 whole entry, looked up, the tested form may be a part): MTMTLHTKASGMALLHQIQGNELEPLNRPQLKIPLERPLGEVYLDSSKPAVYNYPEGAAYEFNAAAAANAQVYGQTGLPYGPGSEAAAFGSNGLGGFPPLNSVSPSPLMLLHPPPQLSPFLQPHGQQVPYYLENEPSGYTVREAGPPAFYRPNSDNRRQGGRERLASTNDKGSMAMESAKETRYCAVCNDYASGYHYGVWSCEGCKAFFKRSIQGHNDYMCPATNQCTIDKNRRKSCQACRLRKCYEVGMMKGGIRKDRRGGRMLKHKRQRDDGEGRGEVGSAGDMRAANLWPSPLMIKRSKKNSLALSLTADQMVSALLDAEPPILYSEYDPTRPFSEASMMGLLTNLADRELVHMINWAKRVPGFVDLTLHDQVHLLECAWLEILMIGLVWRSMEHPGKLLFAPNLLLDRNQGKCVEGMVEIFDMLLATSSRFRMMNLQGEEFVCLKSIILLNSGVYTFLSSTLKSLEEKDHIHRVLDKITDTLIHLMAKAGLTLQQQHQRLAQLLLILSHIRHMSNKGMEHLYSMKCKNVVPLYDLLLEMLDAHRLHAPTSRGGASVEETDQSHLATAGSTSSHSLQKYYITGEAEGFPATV

For test [7], the target named is T1, Estrogen receptor (Homo sapiens) + Estrogen receptor beta (Homo sapiens) (UniProt P03372+Q92731). Nature of the test: OT_ER_ERaERb_0480: Odyssey Thera (OT) 8-hour HEK293T Protein-Complementation Assay for Estrogen Receptor-alpha/-beta Heterodimer (AID 2283352). The procedure, abridged: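 Fluorescence increase from reconstituted reporter fragments, quantified by laser scanning cytometer, reflects ER-alpha/ER-beta heterodimer formation in human HEK293T cells. Exposure 8 h; positive-direction fitting against DMSO vehicle.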
T1 sequence (P03372 whole entry, looked up, the tested form may be a part): as above
T1 sequence (Q92731 whole entry, looked up, the tested form may be a part): as the sequence (Q92731 whole entry, looked up, the tested form may be a part) above

For test [8], the target named is T1, Estrogen receptor (Homo sapiens) + Estrogen receptor beta (Homo sapiens). Nature of the test: OT_ER_ERaERb_1440: Odyssey Thera (OT) 24-hour HEK293T Protein-Complementation Assay for Estrogen Receptor-alpha/-beta Homodimer (AID 2283356).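 Also: heteromer of ER alpha and ER beta binding domains; hits raise reporter fluorescence and both agonists and antagonists give an increase.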 The procedure, abridged: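 Fragment complementation between ER alpha (310-547) and ER beta (263-489) ligand-binding domains in HEK293T cells; signal read 24 h post-dosing by laser scanning cytometer. Gain of fluorescence relative to DMSO fitted.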

In test [9] the target is rat Mineralocorticoid Receptor (MR), Nr3c2 (gene 25672) (UniProt P22199). Nature of the test: NVS_NR_rMR: NovaScreen (NVS) Nuclear Receptor Binding Assay for rat Mineralocorticoid Receptor (MR) (AID 2283355). The method in brief:
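Cell-free radioligand binding to mineralocorticoid receptor from adrenalectomized rat brain supernatant, scintillation counting after 24 h. Primary screen in duplicate at 25 uM; actives retested in concentration series. Loss of specific binding versus DMSO.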

For a further test, the target named is PGR (gene 5241) (UniProt P06401). Nature of the test: NVS_NR_hPR: NovaScreen (NVS) Nuclear Receptor Binding Assay for human Progestron Receptor (PR) (AID 2283360).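 Also: active means loss of bound radioligand signal versus DMSO baseline.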 The procedure, abridged:
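T47D-derived receptor preparation, cell-free, with tritiated or iodinated radioligand displacement measured by scintillation 18 h post-dosing. Single 25 uM duplicate screen, then concentration series; signal loss relative to DMSO.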

For test [10], the target named is Glucocorticoid receptor (Homo sapiens) (UniProt P04150). Kind of test: NVS_NR_hGR: NovaScreen (NVS) Nuclear Receptor Binding Assay for human Glucocorticoid Receptor (GR) (AID 2283363).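 As to AC50: activity is loss of specific radioligand binding signal relative to DMSO.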 The method in brief: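 Cell-free radioligand displacement assay on extracted human GR, read 16 h after dosing by filter-based scintillation counting. Screened in duplicate at 25 uM, then concentration series for actives; loss of signal versus DMSO baseline.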
Sequence of Glucocorticoid receptor (Homo sapiens) (P04150 whole entry, looked up): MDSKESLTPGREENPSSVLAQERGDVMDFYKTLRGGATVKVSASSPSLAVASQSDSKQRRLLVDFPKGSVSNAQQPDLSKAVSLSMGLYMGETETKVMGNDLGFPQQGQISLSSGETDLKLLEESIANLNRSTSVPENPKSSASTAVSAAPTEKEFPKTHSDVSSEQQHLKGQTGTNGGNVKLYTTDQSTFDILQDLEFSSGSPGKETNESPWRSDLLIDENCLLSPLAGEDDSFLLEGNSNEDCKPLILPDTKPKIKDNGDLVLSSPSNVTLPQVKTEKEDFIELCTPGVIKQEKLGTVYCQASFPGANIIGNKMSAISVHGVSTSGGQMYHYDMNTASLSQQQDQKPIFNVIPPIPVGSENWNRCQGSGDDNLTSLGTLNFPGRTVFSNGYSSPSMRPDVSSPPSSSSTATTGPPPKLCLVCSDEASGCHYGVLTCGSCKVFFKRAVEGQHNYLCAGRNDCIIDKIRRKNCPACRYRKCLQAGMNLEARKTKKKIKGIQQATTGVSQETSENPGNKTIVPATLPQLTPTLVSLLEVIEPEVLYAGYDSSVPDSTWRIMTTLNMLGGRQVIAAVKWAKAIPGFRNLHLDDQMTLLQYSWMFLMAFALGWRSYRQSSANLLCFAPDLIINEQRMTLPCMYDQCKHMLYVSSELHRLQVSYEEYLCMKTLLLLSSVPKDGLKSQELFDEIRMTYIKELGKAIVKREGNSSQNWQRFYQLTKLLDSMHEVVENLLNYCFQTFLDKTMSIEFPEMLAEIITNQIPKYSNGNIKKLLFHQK

Test [11] concerns the target Peroxisome proliferator-activated receptor gamma (Homo sapiens) (UniProt P37231). Nature of the test: NVS_NR_hPPARg: NovaScreen (NVS) Nuclear Receptor Binding Assay for human Peroxisome Proliferator-activated Receptor gamma (PPARg) (AID 2283370). The method in brief:
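Fluorescence polarization readout of ligand binding to extracted human PPARg, measured at 2 h. Duplicate single-point screen at 25 uM, then concentration-series retesting; activity defined as signal loss versus DMSO.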

Test [12] concerns the target guinea pig Sigma Receptor, Non-selective Binding, SIGMAR1 (gene 100135589) (UniProt Q60492). Nature of the test: NVS_OR_gSIGMA_NonSelective: NovaScreen (NVS) Nuclear Receptor Binding Assay for guinea pig Sigma Receptor, Non-selective Binding (AID 2283367). The procedure, abridged: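 Radioligand displacement on guinea pig brain membranes, read by filter-based scintillation counting 1 h after dosing. Loss of signal versus DMSO; initial duplicate single-point screen at 25 uM, actives followed in concentration series.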

For test [13], the system named is guinea pig Dopamine Transporter (DAT), gene 100714898. Kind of test: NVS_TR_gDAT: NovaScreen (NVS) Transporter Assay for guinea pig Dopamine Transporter (DAT) (AID 2283369).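 Also: active compounds lower bound radioligand signal relative to DMSO.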 The method in brief:
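Radioligand displacement on membranes from guinea pig striatum, 2 h exposure, bound label counted by filtration and scintillation. Tested at 25 uM in duplicate, then actives in concentration series to 50 uM; DMSO as negative control.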

In test [14] the target is Nuclear receptor subfamily 1 group I member 2 (Homo sapiens) (UniProt O75469). Kind of test: NVS_NR_hPXR: NovaScreen (NVS) Nuclear Receptor Binding Assay for human Pregnane X Receptor (PXR) (AID 2283365).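 Also: a drop in FRET signal versus DMSO baseline means the compound binds.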 The method in brief:
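Human PXR binding measured by TR-FRET in a cell-free format, 2 h exposure. Single-concentration duplicates at 25 uM preceded concentration-response retests of actives; endpoint fitted positively relative to DMSO, loss of signal indicating binding.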

Test [15] deals with Retinoic acid receptor alpha (Homo sapiens) (UniProt P10276). Nature of the test: NVS_NR_hRAR_Antagonist: NovaScreen (NVS) Nuclear Receptor Binding Assay for human Retinoic Acid Alpha Receptor Antagonism (RAR) (AID 2283358). The method in brief: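 Cell-free TR-FRET binding assay with extracted human RARalpha in antagonist mode, read 2 h after dosing. Loss of signal was fitted relative to DMSO; the primary screen used 25 uM in duplicate, with concentration series on follow-up.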

Test [16] deals with human Thyroid Receptor Alpha (TRa), THRA (gene 7067) (UniProt P10827). Kind of test: NVS_NR_hTRa_Antagonist: NovaScreen (NVS) Nuclear Receptor Binding Assay for human Thyroid Receptor Alpha Antagonism (TRa) (AID 2283362).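 Also: activity is loss of signal relative to DMSO baseline.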 The method in brief: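 Actives from a duplicate 25 uM single-point screen were retested in concentration series. The cell-free antagonist-format binding assay was read by AlphaLISA chemiluminescence at 1 h, scored as signal loss relative to DMSO.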
Sequence of human Thyroid Receptor Alpha (TRa), THRA (gene 7067) (P10827 whole entry, looked up): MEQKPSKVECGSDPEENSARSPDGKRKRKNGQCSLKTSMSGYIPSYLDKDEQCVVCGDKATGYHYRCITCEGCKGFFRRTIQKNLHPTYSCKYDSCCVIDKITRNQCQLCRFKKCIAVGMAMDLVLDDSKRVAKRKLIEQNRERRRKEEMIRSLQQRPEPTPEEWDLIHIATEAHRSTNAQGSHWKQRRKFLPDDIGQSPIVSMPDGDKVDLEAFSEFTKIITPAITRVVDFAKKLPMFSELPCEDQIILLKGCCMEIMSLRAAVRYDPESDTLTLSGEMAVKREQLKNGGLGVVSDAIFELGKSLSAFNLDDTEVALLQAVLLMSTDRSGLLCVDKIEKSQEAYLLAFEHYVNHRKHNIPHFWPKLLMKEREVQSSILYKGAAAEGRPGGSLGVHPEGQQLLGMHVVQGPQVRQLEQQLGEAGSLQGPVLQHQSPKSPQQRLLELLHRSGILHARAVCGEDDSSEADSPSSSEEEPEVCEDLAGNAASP

Results filed as inconclusive are left out. The source made the active and inactive calls. The calls were made as follows: active = hit-call score of the fitted dose curve at least 0.9, where 1 is the maximum; inconclusive = response in the unintended direction; inactive = score below 0.9.

Sequence of Peroxisome proliferator-activated receptor gamma (Homo sapiens) (P37231 whole entry, looked up): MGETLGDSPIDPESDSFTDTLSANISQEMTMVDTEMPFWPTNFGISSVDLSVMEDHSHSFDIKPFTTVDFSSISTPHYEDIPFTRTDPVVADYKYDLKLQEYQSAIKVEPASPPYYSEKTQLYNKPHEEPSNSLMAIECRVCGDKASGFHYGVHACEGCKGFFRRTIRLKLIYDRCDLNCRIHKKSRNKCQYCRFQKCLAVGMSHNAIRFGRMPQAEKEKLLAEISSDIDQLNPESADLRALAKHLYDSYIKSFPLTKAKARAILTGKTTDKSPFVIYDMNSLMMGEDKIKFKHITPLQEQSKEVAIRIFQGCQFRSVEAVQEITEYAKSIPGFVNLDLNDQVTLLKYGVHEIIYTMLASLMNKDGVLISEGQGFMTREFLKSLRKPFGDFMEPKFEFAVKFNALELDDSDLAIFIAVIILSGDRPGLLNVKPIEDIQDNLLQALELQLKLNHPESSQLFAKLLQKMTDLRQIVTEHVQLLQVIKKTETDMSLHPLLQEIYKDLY
Sequence of human Adenosine Transporter (Adot), SLC29A1 (gene 2030) (Q99808 whole entry, looked up): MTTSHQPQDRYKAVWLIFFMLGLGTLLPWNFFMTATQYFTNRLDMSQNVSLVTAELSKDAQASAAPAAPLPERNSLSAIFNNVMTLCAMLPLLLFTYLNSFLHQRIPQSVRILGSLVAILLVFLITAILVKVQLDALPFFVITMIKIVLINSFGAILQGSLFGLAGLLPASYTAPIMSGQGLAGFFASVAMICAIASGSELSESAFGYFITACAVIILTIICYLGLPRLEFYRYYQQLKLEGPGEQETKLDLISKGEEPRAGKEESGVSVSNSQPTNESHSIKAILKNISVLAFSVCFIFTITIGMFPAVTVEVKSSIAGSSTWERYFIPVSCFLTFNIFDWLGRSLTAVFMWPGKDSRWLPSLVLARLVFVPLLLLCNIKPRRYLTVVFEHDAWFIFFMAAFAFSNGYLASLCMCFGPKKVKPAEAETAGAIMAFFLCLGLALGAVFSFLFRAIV
Sequence of human Peroxisome Proliferator-activated Receptor alpha (PPARa), PPARA (gene 5465) (Q07869 whole entry, looked up): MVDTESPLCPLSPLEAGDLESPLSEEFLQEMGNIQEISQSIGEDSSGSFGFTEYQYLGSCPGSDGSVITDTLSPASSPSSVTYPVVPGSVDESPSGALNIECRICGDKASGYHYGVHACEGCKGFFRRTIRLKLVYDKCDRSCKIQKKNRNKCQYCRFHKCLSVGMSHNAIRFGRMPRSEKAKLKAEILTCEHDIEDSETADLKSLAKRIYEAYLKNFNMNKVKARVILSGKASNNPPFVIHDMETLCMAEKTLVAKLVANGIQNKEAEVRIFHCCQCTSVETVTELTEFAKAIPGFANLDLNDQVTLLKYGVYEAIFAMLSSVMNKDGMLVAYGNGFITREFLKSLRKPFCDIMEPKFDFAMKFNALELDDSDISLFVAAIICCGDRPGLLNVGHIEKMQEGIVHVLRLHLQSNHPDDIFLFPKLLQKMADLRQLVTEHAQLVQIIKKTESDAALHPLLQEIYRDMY

On to `CCOCCO`, for which, in test [1], the result was inactive.

Usually AC50 stands for the concentration giving half of the maximal activity seen. Consider `Fc1ccccc1[C@@H](F)COC1CCC(Nc2ncnc3[nH]ncc23)CC1` (stereo partly specified), for which the AC50 in test [2] is 33.2 µM (active); in test [3], 50 µM (active); in test [5], 5.08 µM (active). The call in test [1] and in [4] was inactive.

With `CCCCC(CC)COC(=O)CCCCCCCCC(=O)OCC(CC)CCCC` (stereo unspecified), the AC50 was 949 nM (active) in test [6] and 39.9 µM (active) in test [5].

`CCCC(=O)OCC`: the outcome in [7], in [8] and in test [1] was inactive.

In the case of `Oc1ccc2c(c1)-c1ccccc1C2`, the AC50 in test [2] was 35.1 µM (active); in test [3], 50 µM (active); in [1] it was 12.7 µM (active); with PGR (gene 5241) it was 9.66 µM (active). In addition, the compound was called inactive in test [9], in test [4], in [10] and in test [11].

With `COc1ccc(-n2nc(C(F)F)cc2-c2ccc(S(C)=O)cc2)cc1` (stereo unspecified), the compound was classed as inactive in test [6] and in test [11]. Moreover, the AC50 in test [10] is 16.7 µM (active); in test [5], 33.2 µM (active).

As for `CCCN(C1CCN(C(=O)C2CCNCC2)CC1)[C@@H]1CCc2ccc(OC)cc2C1`, the call in test [2], in test [3] and in [1] was inactive. For the same compound, the AC50 in test [12] is 7.69 µM (active).

Regarding `CC(C)CCCCCCOC(=O)c1ccc(C(=O)OCCCCCCC(C)C)c(C(=O)OCCCCCCC(C)C)c1`, the outcome in [1] was inactive.

Turning to `CN(C)c1ccc(N=NS(=O)(=O)O)cc1`, the call in [2] and in [3] was inactive. For the same compound, the AC50 in test [13] was 27.1 µM (active).

Turning to `COCCOCCOCCOC`, in [1], the result was inactive.

For the compound `C1N2CN3CN1CN(C2)C3`, the result (in test [2]; in [1]; with PGR (gene 5241)) was inactive.

`CCCCC(CC)COC(=O)c1ccc(C(=O)OCC(CC)CCCC)cc1` (stereo unspecified): the compound was classed as inactive in test [2], in [3] and in test [11]. Moreover, in [4], the AC50 is 25 µM (active).

Consider `Cc1ccc(O)cc1`, for which the compound was classed as inactive in test [2], in test [3] and in test [1].

For the compound `COC(=O)c1ccccc1O`, the outcome in test [7], in test [8], in [1] and in test [14] was inactive.

As for `O=C1OC(=O)C2C3C=CC(C3)C12` (stereo unspecified), in [15], the compound was classed as inactive.

Consider `Cc1[nH]cnc1C[C@H]1CCc2c(C)c3ccccc3n2C1=O`, for which the compound was classed as inactive in test [16].

Turning to `On1ccccc1=S`, the AC50 in test [16] is 9.11 µM (active).

With `O=C(OC[C@H]1O[C@@H](OC(=O)c2cc(O)c(O)c(OC(=O)c3cc(O)c(O)c(O)c3)c2)[C@H](OC(=O)c2cc(O)c(O)c(OC(=O)c3cc(O)c(O)c(O)c3)c2)[C@@H](OC(=O)c2cc(O)c(O)c(OC(=O)c3cc(O)c(O)c(O)c3)c2)[C@@H]1OC(=O)c1cc(O)c(O)c(OC(=O)c2cc(O)c(O)c(O)c2)c1)c1cc(O)c(O)c(OC(=O)c2cc(O)c(O)c(O)c2)c1`, the AC50 in test [5] is 3.15 µM (active).

As to `CCc1cc(SCc2sc(-c3ccc(C(F)(F)F)cc3)nc2CN2CCN(c3ccc(OC)cc3)CC2)ccc1OCC(=O)O`, the AC50 in test [5] was 10.8 µM (active).

The record behind these values is PubChem BioAssay (EPA / NIEHS).
